The source of these data is PubChem BioAssay (EPA / NIEHS).

Activity calls are given as the source filed them. Rule for the calls: active = hit-call score of the fitted dose curve at least 0.9, where 1 is the maximum; inactive = score below 0.9.

Experiment [1] has as its target Nuclear respiratory factor 1 (Homo sapiens) (UniProt Q16656). Description: ATG_NRF1_CIS: Attagene CIS-FACTORIAL HepG2 Assay for human Nuclear Respiratory Factor 1 (NRF1) Orphan Gene (AID 2282987). The settings on record: HepG2 NRF1 cis-element reporter, Attagene multiplex; actives raise or lower the signal. A digest of the protocol:
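HepG2 cells transiently transfected with multiple cis-regulated reporter units, exposed 24 h. Reporter mRNAs measured by RT-PCR, fluorescent labelling, HpaI digestion and capillary electrophoresis; bidirectional fitting against DMSO.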

A short description of experiment [2]: ATG_NFI_CIS: Attagene CIS-FACTORIAL HepG2 Assay for human Nuclear Factor I (NFI) (AID 2282989). The settings on record: HepG2 cis-regulatory reporter, NFI response element transcription; actives raise or lower the signal. The procedure, abridged: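 Read-out: reporter mRNA via RT-PCR plus capillary electrophoresis with fluorescence detection. Transiently transfected HepG2 (endogenous TF activity on cis promoters), 24 h compound exposure; gain or loss of signal fitted against DMSO.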

Experiment [3] has as its target Myc proto-oncogene protein (Homo sapiens) (UniProt P01106). Description: ATG_Myc_CIS: Attagene CIS-FACTORIAL HepG2 Assay for human Myelocytomatosis (Myc) Proto-Oncogene Transcription Factor (AID 2282990). The settings on record: HepG2, Attagene cis-reporter transcription factor activity; actives raise or lower the signal. The procedure, abridged: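 Read-out: fluorescent reporter mRNA fragments resolved by capillary electrophoresis after RT-PCR. Human HepG2 liver cells carried transfected cis-element reporter units and were dosed for 24 h. Gain or loss of signal fitted relative to DMSO baseline.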

Experiment [4] in a line: ATG_NF_kB_CIS: Attagene CIS-FACTORIAL HepG2 Assay for human Nuclear Factor Kappa B (NF-kB) (AID 2282991). The settings on record: HepG2 Attagene cis-factorial NF-kB reporter mRNA; actives raise or lower the signal. The procedure, abridged:
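HepG2 cells transfected with cis-promoter-driven reporter units, so endogenous transcription factor activity is measured. Reporter mRNA quantified 24 h after dosing by RT-PCR and capillary electrophoresis, with bidirectional fitting against DMSO.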

The nature of experiment [5]: ATG_NRF2_ARE_CIS: Attagene CIS-FACTORIAL HepG2 Assay for human Nuclear Factor Erythroid 2 Related Factor 2 (NFR2) response to Antioxidant Response Elements (ARE) (AID 2282992).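 For AC50: reporter mRNA level measured by RT-PCR and capillary electrophoresis fluorescence.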 The settings on record: HepG2 Attagene ARE/NRF2 reporter, transcription factor activity; actives raise or lower the signal. The procedure, abridged: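 Fluorescence intensity of reporter-specific cDNA fragments, separated by capillary electrophoresis, reflects mRNA induction in transfected HepG2 cells at 24 h. Activity is fitted bidirectionally, DMSO serving as baseline.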

Experiment [6] in a line: ATG_Oct_MLP_CIS: Attagene CIS-FACTORIAL HepG2 Assay for human Octamer-Binding Transcription Factor (Oct) (AID 2282993). The settings on record: HepG2 Attagene cis-factorial Oct reporter, mRNA; actives raise or lower the signal. A digest of the protocol: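 Read-out: reporter mRNA via RT-PCR plus capillary electrophoresis of 6-FAM-labelled fragments. Transiently transfected HepG2, 24 h exposure, endogenous TF activity on cis elements. Gain or loss of signal fitted relative to DMSO.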

Experiment [7] has as its target Cellular tumor antigen p53 (Homo sapiens) (UniProt P04637). Put plainly: ATG_p53_CIS: Attagene CIS-FACTORIAL HepG2 Assay for human p53 Transcription Factor (AID 2282994). The settings on record: HepG2 p53 cis-element reporter, Attagene mRNA; actives raise or lower the signal. A digest of the protocol: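 Transiently transfected HepG2 (multiple cis reporter transcription units); exposure 24 h; reporter RNA via RT-PCR, 6-FAM extension, 2 h HpaI digest at 37 C, CE detection; DMSO baseline.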

Chain of Nuclear respiratory factor 1 (Homo sapiens) (Q16656 whole entry, looked up): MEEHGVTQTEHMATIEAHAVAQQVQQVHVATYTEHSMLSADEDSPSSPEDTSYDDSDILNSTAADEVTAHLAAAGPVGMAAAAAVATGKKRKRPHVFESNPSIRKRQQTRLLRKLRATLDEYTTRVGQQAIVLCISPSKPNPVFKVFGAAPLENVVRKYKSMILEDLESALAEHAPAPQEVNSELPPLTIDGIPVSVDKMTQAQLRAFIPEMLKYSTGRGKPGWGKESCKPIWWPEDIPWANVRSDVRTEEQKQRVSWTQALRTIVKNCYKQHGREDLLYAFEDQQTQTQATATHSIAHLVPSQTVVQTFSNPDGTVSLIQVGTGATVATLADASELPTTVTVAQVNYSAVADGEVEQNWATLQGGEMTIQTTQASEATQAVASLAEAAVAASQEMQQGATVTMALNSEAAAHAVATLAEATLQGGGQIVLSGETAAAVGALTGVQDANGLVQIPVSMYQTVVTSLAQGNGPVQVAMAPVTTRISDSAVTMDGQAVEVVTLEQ
Chain of Myc proto-oncogene protein (Homo sapiens) (P01106 whole entry, looked up, the tested form may be a part): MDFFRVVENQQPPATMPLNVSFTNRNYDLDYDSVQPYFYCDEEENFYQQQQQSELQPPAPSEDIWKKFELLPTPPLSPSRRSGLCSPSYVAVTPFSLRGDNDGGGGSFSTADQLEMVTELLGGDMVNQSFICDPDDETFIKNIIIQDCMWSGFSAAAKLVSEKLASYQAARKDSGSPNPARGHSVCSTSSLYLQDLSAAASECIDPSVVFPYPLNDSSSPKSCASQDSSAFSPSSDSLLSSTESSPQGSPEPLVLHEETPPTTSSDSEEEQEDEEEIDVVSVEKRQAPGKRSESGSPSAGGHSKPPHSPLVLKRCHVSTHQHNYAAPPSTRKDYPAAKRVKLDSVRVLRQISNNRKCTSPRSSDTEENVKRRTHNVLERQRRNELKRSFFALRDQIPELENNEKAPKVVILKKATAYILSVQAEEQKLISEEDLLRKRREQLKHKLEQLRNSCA
Chain of Cellular tumor antigen p53 (Homo sapiens) (P04637 whole entry, looked up): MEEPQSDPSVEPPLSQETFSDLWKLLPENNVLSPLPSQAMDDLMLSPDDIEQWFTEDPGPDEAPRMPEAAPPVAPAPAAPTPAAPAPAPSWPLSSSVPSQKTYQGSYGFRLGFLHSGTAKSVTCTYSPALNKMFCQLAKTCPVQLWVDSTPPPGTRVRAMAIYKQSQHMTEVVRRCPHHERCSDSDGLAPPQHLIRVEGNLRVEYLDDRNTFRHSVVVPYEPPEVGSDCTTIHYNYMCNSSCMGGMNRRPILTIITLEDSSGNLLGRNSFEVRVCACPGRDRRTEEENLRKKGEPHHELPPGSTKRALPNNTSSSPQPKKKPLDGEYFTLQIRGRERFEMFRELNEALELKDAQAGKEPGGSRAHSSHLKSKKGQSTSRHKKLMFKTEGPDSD

With `CCCC1CCCC(=O)O1` (stereo not given), the outcome in experiment [1], in experiment [2], in experiment [3], in experiment [4], in experiment [5] and in experiment [6] was inactive. Moreover, in experiment [7], the molecule was called inactive.

As to `Nc1ccc(O)c([N+](=O)[O-])c1`, the outcome in experiment [1], in experiment [2], in experiment [3] and in experiment [6] was inactive. In addition, the AC50 in experiment [4] is 37.2 µM (active); in experiment [5], 57.9 µM (active).

On to `COc1cc(O)c(C(=O)c2ccccc2)cc1S(=O)(=O)O`, for which the call in experiment [1], in experiment [2], in experiment [3], in experiment [4], in experiment [5] and in experiment [6] was inactive.

`C=CC(C)(CCC=C(C)C)OC(=O)C=Cc1ccccc1` (stereo not given): the outcome in experiment [1], in experiment [2], in experiment [3], in experiment [4], in experiment [6] and in experiment [7] was inactive. Also, the AC50 in experiment [5] was 32.9 µM (active).

For the molecule `CC1CC(=O)CC(C)(C)C1` (stereo not given), the result in experiment [1], in experiment [2], in experiment [3], in experiment [4], in experiment [5] and in experiment [6] was inactive. The molecule was classed as inactive in experiment [7].

Take `Cc1c(C(=O)c2c[nH]n(C)c2=O)ccc(S(C)(=O)=O)c1C1=NOCC1`: the molecule was called inactive in experiment [1], in experiment [2], in experiment [3], in experiment [4], in experiment [5] and in experiment [6]. In addition, the molecule was classed as inactive in experiment [7].

In the case of `CCCCCCCC(=O)OCC`, the outcome in experiment [1], in experiment [2], in experiment [3], in experiment [4], in experiment [5] and in experiment [6] was inactive. Also, the call in experiment [7] was inactive.

For the molecule `CCC(C)C(=O)OCCc1ccccc1` (stereo not given), the outcome in experiment [1], in experiment [2], in experiment [3], in experiment [4], in experiment [5] and in experiment [6] was inactive. In addition, the molecule was called inactive in experiment [7].

For the molecule `CCCCOCCOCCOC(C)=O`, the molecule was called inactive in experiment [1], in experiment [2], in experiment [3], in experiment [4], in experiment [5] and in experiment [6]. Besides, the call in experiment [7] was inactive.

As for `CC(C)(CO)C(O)C(=O)NCCCO` (stereo not given), the outcome in experiment [1], in experiment [2], in experiment [3], in experiment [4], in experiment [5] and in experiment [6] was inactive.

As for `CC(C)COC(=O)CC(C(=O)OCC(C)C)S(=O)(=O)O` (stereo not given), the molecule was called inactive in experiment [1], in experiment [2], in experiment [3], in experiment [4], in experiment [5] and in experiment [6]. Besides, the molecule was called inactive in experiment [7].

For `Cc1c(Cl)cccc1Cl`, the result in experiment [1], in experiment [2], in experiment [3], in experiment [4], in experiment [5] and in experiment [6] was inactive.

Regarding `CCOC(=O)CC(=O)c1ccccc1`, the result in experiment [1], in experiment [2], in experiment [3], in experiment [4], in experiment [5] and in experiment [6] was inactive.

For `O=C(O)CCC(=O)O`, the molecule was called inactive in experiment [1], in experiment [2], in experiment [3], in experiment [4], in experiment [5] and in experiment [6].

For the molecule `CC(C)OC(=O)c1ccccc1`, the result in experiment [1], in experiment [2], in experiment [3], in experiment [4], in experiment [5] and in experiment [6] was inactive. For the same molecule, the molecule was classed as inactive in experiment [7].

With `COC(=O)c1ccc(C(=O)OC)c(C(=O)OC)c1`, the call in experiment [1], in experiment [2], in experiment [3], in experiment [4], in experiment [5] and in experiment [6] was inactive.

For the molecule `CCCCC(CC)COS(=O)(=O)O` (stereo not given), the call in experiment [1], in experiment [2], in experiment [3], in experiment [4], in experiment [5] and in experiment [6] was inactive.

Regarding `CC(C)CCOCc1ccccc1`, the outcome in experiment [1], in experiment [2], in experiment [3], in experiment [4], in experiment [5] and in experiment [6] was inactive.

Turning to `CCCCCC[C@@H](O)C/C=C\CCCCCCCC(=O)OCC(O)CO` (stereo not given in full), the AC50 in experiment [1] was 179 µM (active); in experiment [3], 162 µM (active); in experiment [5] it was 87.9 µM (active); in experiment [7], 181 µM (active). Besides, the molecule was classed as inactive in experiment [2], in experiment [4] and in experiment [6].

For `N#Cc1ccc(C(c2ccc(C#N)cc2)n2cncn2)cc1`, the call in experiment [1], in experiment [2], in experiment [3], in experiment [4], in experiment [5] and in experiment [6] was inactive.

For `CCOc1ccc(NC(N)=O)cc1`, the result in experiment [1], in experiment [2], in experiment [3] and in experiment [4] was inactive.

Take `CC(C)=NNC(N)=S`: the molecule was called inactive in experiment [1], in experiment [2], in experiment [3], in experiment [4], in experiment [5] and in experiment [6]. Further, the molecule was called inactive in experiment [7].

As for `CCC(C)C(=O)OC` (stereo not given), the call in experiment [1], in experiment [2], in experiment [3], in experiment [4], in experiment [5] and in experiment [6] was inactive. The result in experiment [7] was inactive.

Take `Cc1ccc(C)c(OCCCC(C)(C)C(=O)O)c1`: the molecule was called inactive in experiment [1], in experiment [2], in experiment [3], in experiment [4], in experiment [5] and in experiment [6].

With `CC(C)CO`, the call in experiment [1], in experiment [2], in experiment [3], in experiment [4], in experiment [5] and in experiment [6] was inactive.

Consider `C=C(C)OC(C)=O`, for which the result in experiment [1], in experiment [2], in experiment [3], in experiment [4], in experiment [5] and in experiment [6] was inactive. For the same molecule, the molecule was classed as inactive in experiment [7].

In the case of `C/C=C/C=C/CCCCCCCO`, the result in experiment [1], in experiment [2], in experiment [3], in experiment [4], in experiment [6] and in experiment [7] was inactive. Moreover, in experiment [5], the AC50 was 45.6 µM (active).

Turning to `CC1=CCC2CC1C2(C)C` (stereo not given), the call in experiment [1], in experiment [2], in experiment [3], in experiment [4], in experiment [5] and in experiment [6] was inactive.

For the molecule `Cc1ccc2c(c1)CCCN2`, the outcome in experiment [1], in experiment [2], in experiment [3] and in experiment [4] was inactive.

With `O=C1CCCN1C1CCCCC1`, the outcome in experiment [1], in experiment [2], in experiment [3], in experiment [4] and in experiment [5] was inactive.

Consider `O=C1c2ccccc2C(=O)c2cc(S(=O)(=O)O)ccc21`, for which the result in experiment [1], in experiment [2], in experiment [3], in experiment [4] and in experiment [6] was inactive. For the same molecule, the AC50 in experiment [5] is 100 µM (active).

With `O=C(O[C@@H]1Cc2c(O)cc(O)cc2O[C@@H]1c1cc(O)c(O)c(O)c1)c1cc(O)c(O)c(O)c1`, the molecule was classed as inactive in experiment [1], in experiment [2], in experiment [3], in experiment [4], in experiment [5] and in experiment [6]. Also, the molecule was called inactive in experiment [7].

With `CCCCC(C=O)CC` (stereo not given), the outcome in experiment [1], in experiment [2], in experiment [3], in experiment [4], in experiment [5] and in experiment [6] was inactive.

Turning to `Cc1noc(NS(=O)(=O)c2ccc(N)cc2)c1C`, the molecule was classed as inactive in experiment [1], in experiment [2], in experiment [3], in experiment [4], in experiment [5] and in experiment [6]. For the same molecule, the outcome in experiment [7] was inactive.
